Experimental data as given in PubChem BioAssay (NCATS).
Results filed as inconclusive are left out. Active and inactive are the calls of the source. Calls come from the whole dose curve; as a rule, active = well fitted curve in the direction sought with a large enough effect; inconclusive = small, poorly fitted or top-dose-only effect, or another doubt; inactive = no such curve, though single readings can be large; an effect the other way counts as inactive or inconclusive.

Legend:
C33A = test: Primary qHTS to identify gynecologic anti-cancer compounds using libraries of approved drugs and bioactive compounds (AID 1345084); conditions: Gynecologic cancer cell panel viability, ATPlite luminescence, 48 h; series mostly up to 57.5 µM; note: nearly all actives have a fitted effect of over 55% in size
Method in brief: (§1)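 Cells, 1,000 per well, were allowed to settle for 16 h at 37 C before compound addition. Five concentrations were tested for 48 h, and viability was read by ATPlite luminescence after 15 min at room temperature.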

CASKI = test: as above; conditions: Gynecologic cancer cell panel viability, ATPlite luminescence, 48 h; series mostly up to 57.5 µM
Method in brief: as §1

HeLa = test: as above; conditions: Gynecologic cancer cell panel viability, ATPlite luminescence, 48 h; series mostly up to 57.5 µM
Method in brief: as §1

OV90 = test: as above; conditions: Gynecologic cancer cell panel viability, ATPlite luminescence, 48 h; series mostly up to 57.5 µM
Method in brief: as §1

SKOV3 = test: as above; conditions: Gynecologic cancer cell panel viability, ATPlite luminescence, 48 h; series mostly up to 57.5 µM
Method in brief: as §1

Tov112D = test: as above; conditions: Gynecologic cancer cell panel viability, ATPlite luminescence, 48 h; series mostly up to 57.5 µM
Method in brief: as §1

Es-2 = test: as above; conditions: Gynecologic cancer cell panel viability, ATPlite luminescence, 48 h; series mostly up to 57.5 µM
Method in brief: as §1

Hek293T = test: as above; conditions: Gynecologic cancer cell panel viability, ATPlite luminescence, 48 h, control line for the selectivity index; series mostly up to 57.5 µM
Method in brief: as §1

JEG-3 = test: as above; conditions: Gynecologic cancer cell panel viability, ATPlite luminescence, 48 h; series mostly up to 57.5 µM
Method in brief: as §1

Tov-21-G = test: as above; conditions: Gynecologic cancer cell panel viability, ATPlite luminescence, 48 h; series mostly up to 57.5 µM
Method in brief: as §1

PA-1 = test: as above; conditions: Gynecologic cancer cell panel viability, ATPlite luminescence, 48 h; series mostly up to 57.5 µM
Method in brief: as §1

[1] = qHTS assay to identify inhibitors of the type 1 interferon - major histocompatibility complex class I in skeletal muscle: Counter screen cell viability and HiBit confirmation (AID 1347412); conditions: iHSKM muscle cells + IFN-b, HiBiT or CellTiter-Glo, 24 h; note: nearly all actives have a fitted effect of over 60% in size
Method in brief: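 Human myoblast knock-in line, 4.0 ng/ml IFN-beta stimulation, 24 h compound treatment. Endpoints: HiBiT lytic luminescence (HLA-B level) and CellTiter Glo (ATP). Dosing 12 concentrations, 3-fold steps, 46 uM highest final.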
% is set by controls: 0 for no effect and ±100 for the full control effect; potency is the fitted concentration of half-maximal effect.

O=C1C=CC2OC(c3ccccc3)C(O)C2O1 (stereo not drawn)
inactive: Potency (C33A) | Potency (CASKI) | Potency (HeLa) | Potency (OV90) | Potency (SKOV3) | Potency (Tov112D)

CCCCc1ccc(C(=O)Nc2cc(-c3ccc(Cl)cc3)nn2-c2ccc(Cl)cc2)cc1
inactive: Potency (C33A) | Potency (CASKI) | Potency (Es-2) | Potency (HeLa) | Potency (Hek293T) | Potency (JEG-3) | Potency (OV90) | Potency (Tov-21-G) | Potency (Tov112D)

O=C(/C=C/c1cccc(S(=O)(=O)Nc2ccccc2)c1)NO
inactive: activity change, negative = inhibition ([1]; Viability, at 45.9 µM (top of the series)) -9.07%
active: Potency (C33A) 11.2 µM | Potency (CASKI) 8.91 µM | Potency (Es-2) 5.01 µM | Potency (HeLa) 4.47 µM | Potency (JEG-3) 4.47 µM | Potency (OV90) 3.98 µM | Potency (PA-1) 1.26 µM | Potency (SKOV3) 11.2 µM | Potency (Tov112D) 3.98 µM | Potency ([1]; HiBiT) 3.13 µM

O=C(O)C1CN(Cc2ccc(-c3nc4cc(Cc5ccccc5F)ccc4s3)c(F)c2)C1
inactive: activity change, negative = cytotoxicity (C33A) 7.49% [at 11.6 µM] | activity change, negative = cytotoxicity (Es-2) 0.907% [at 11.6 µM] | activity change, negative = cytotoxicity (HeLa) 11.8% [at 11.6 µM] | activity change, negative = cytotoxicity (Hek293T) 9.39% [at 11.6 µM] | activity change, negative = cytotoxicity (JEG-3) 9.86% [at 11.6 µM] | activity change, negative = cytotoxicity (OV90) 12.7% [at 11.6 µM] | activity change, negative = cytotoxicity (Tov-21-G) 0.219% [at 11.6 µM] | activity change, negative = cytotoxicity (Tov112D) 10.6% [at 11.6 µM]

FC(F)(F)c1ccc(Nc2nc(-c3c(C(F)(F)F)nc4ccccn34)cs2)cc1
active: Potency (C33A) 20 µM | Potency (Es-2) 2 µM | Potency (HeLa) 0.891 µM | Potency (PA-1) 1.26 µM | Potency (Tov112D) 0.708 µM
inactive: Potency (CASKI)

COc1ccc(CCC(=O)c2c(O)cc(O)cc2O[C@@H]2O[C@H](CO)[C@@H](O)[C@H](O)[C@H]2O)cc1
inactive: Potency (C33A) | Potency (CASKI) | Potency (HeLa) | Potency (JEG-3) | Potency (OV90) | Potency (PA-1) | Potency (Tov-21-G) | Potency (Tov112D)

N#Cc1cc(F)cc(-c2nc(-c3ccccn3)no2)c1
inactive: Potency (C33A) | Potency (CASKI) | Potency (Hek293T) | Potency (Tov112D)

CC(Oc1cc(-n2cnc3ccc(CN4CCN(C)CC4)cc32)sc1C(N)=O)c1ccccc1C(F)(F)F (stereo not drawn)
active: Potency (C33A) 8.91 µM | Potency (Es-2) 7.94 µM | Potency (HeLa) 3.55 µM | Potency (JEG-3) 5.62 µM | Potency (PA-1) 11.2 µM
inactive: Potency (OV90)

NC1CCC(Nc2cc(-c3cccc(NCc4cccc(F)c4)n3)c(Cl)cn2)CC1 (stereo not drawn)
active: Potency (C33A) 1.26 µM | Potency (CASKI) 0.891 µM | Potency (Es-2) 0.708 µM | Potency (HeLa) 0.355 µM | Potency (Hek293T) 1 µM | Potency (PA-1) 0.178 µM | Potency (Tov112D) 0.891 µM

NCc1ccc(Nc2ncc(F)c(Nc3ccccc3)n2)cc1
active: Potency (HeLa) 15.8 µM | Potency (PA-1) 12.6 µM
inactive: Potency (C33A) | Potency (CASKI) | Potency (Hek293T) | Potency (JEG-3) | Potency (OV90) | Potency (Tov112D)

O=[N+]([O-])c1cccc2[nH]c(CNc3nc(N4CCOCC4)nc4c3ncn4-c3ccsc3)nc12
active: Potency (C33A) 0.178 µM | Potency (CASKI) 0.891 µM | Potency (HeLa) 0.891 µM | Potency (Hek293T) 0.316 µM | Potency (PA-1) 0.891 µM | Potency (SKOV3) 0.794 µM | Potency (Tov112D) 0.447 µM

CNC(=S)NS(=O)(=O)c1cc(CCNC(=O)c2cc(Cl)ccc2OC)ccc1OC
inactive: Potency (C33A) | Potency (CASKI) | Potency (Es-2) | Potency (HeLa) | Potency (Hek293T) | Potency (JEG-3) | Potency (PA-1) | Potency (SKOV3) | Potency (Tov-21-G) | Potency (Tov112D)

Cc1cc(N(C)C)ccc1-c1nc2ccc(-c3nc4ccc(N5CCN(C)CC5)cc4[nH]3)cc2[nH]1
inactive: Potency (C33A) | Potency (Es-2) | Potency (HeLa) | Potency (Hek293T) | Potency (JEG-3) | Potency (OV90) | Potency (Tov-21-G) | Potency (Tov112D)

CN(C)C/C=C/C(=O)Nc1cccc(C(=O)Nc2ccc(Nc3nccc(-c4cccnc4)n3)cc2)c1
active: Potency (C33A) 12.6 µM | Potency (CASKI) 7.08 µM | Potency (HeLa) 20 µM | Potency (OV90) 10 µM | Potency (Tov112D) 10 µM

CCCN1CCC(c2cccc(S(C)(=O)=O)c2)CC1
inactive: Potency (C33A) | Potency (Es-2) | Potency (HeLa) | Potency (Hek293T) | Potency (OV90)

CN(C)CCCCC(=O)Nc1ccc(NC(=S)NC(=O)c2ccc(C(C)(C)C)cc2)cc1
active: Potency (PA-1) 15.8 µM
inactive: Potency (C33A) | Potency (CASKI) | Potency (JEG-3) | Potency (Tov112D)

CCCCNc1ncc2c(-c3ccc(F)cc3)nn(CC3CCC(N)CC3)c2n1 (stereo not drawn)
active: Potency (C33A) 11.2 µM | Potency (CASKI) 10 µM | Potency (HeLa) 10 µM | Potency (Tov-21-G) 7.94 µM

N#Cc1c(Oc2ccc(F)c(NC(=O)Cc3cccc(C(F)(F)F)c3)c2)ccc2nc(NC(=O)C3CC3)sc12
inactive: Potency (C33A)
active: Potency (Es-2) 5.62 µM | Potency (HeLa) 10 µM | Potency (OV90) 1.58 µM | Potency (PA-1) 8.91 µM | Potency (Tov-21-G) 7.94 µM

N=c1nc2n(cc1F)C1OC(CO)C(O)C1O2 (stereo not drawn)
inactive: Potency (C33A) | Potency (CASKI) | Potency (HeLa) | Potency (Hek293T) | Potency (JEG-3) | Potency (Tov-21-G)
active: Potency (PA-1) 0.891 µM | Potency (Tov112D) 1.41 µM

COc1ccc2[nH]c3c(-c4cccc5ccccc45)nccc3c2c1
active: Potency (C33A) 2.82 µM | Potency (CASKI) 1.41 µM | Potency (Es-2) 1.58 µM | Potency (HeLa) 0.891 µM | Potency (PA-1) 0.891 µM | Potency (Tov112D) 1.41 µM

COc1cc(Br)c(Nc2nc(-c3c(C)nc4ncccn34)cs2)c(Br)c1
inactive: Potency (C33A) | Potency (CASKI)
active: Potency (Es-2) 8.91 µM | Potency (PA-1) 4.47 µM | Potency (SKOV3) 8.91 µM | Potency (Tov-21-G) 10 µM
